# According to the supplement of paper PMC12636033:
# ± gives the standard deviation of the averaged measurements. Whole data set: some 33,000 sequences, median “E-score (rank enrichment, -0.5 to 0.5)” near -0.0075, cut for the highest 2% near 0.23. Shown is part of a subset that was picked to be rich in the highest values.
# Tested on: WT Max(13-93) synthetic (M65Nle)
# Assay: PBM 8-mer E-score (E-score (rank enrichment, -0.5 to 0.5)); higher = stronger preferential binding
# Method: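 Protein binding microarray (universal PBM chip covering all 10-mers in fixed probe flanks) with chemically synthesized human Max(13-93) bHLH-LZ analogs (not full-length Max) bearing noncanonical residues (hArg, Tha, Aib, Nle at 65) and aromatic Cys staples. Read-out per 8-mer (and its reverse complement): E-score (rank-based enrichment, -0.5 to 0.5) and Z-score of median probe intensity.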
row,Sequence,PBM 8-mer E-score
1,AGCACGTG,0.4878 ± 0.00074
2,AATGACAC,0.239 ± 0.013
3,CAAAATGC,0.0988 ± 0.086
4,ACACGCGT,0.325 ± 0.013
5,ACACATAT,0.202 ± 0.041
6,CTATAAAA,0.0799 ± 0.029
7,ATTAATAC,0.102 ± 0.0018
8,AGGGTGCC,-0.11 ± 0.043
9,TCCTTTCA,0.177 ± 0.086
10,CTTCGCTC,-0.143 ± 0.067
11,CCATATCA,0.0654 ± 0.064
12,CCATGTAC,0.0683 ± 0.0021
13,ATCATCAA,-0.0899 ± 0.0026
14,TAAAATGA,0.153 ± 0.019
15,GCAACCAA,0.00549 ± 0.078
16,AAATGACA,0.248 ± 0.04
17,ACATTGTC,0.19 ± 0.033
18,CTCATAGA,-0.0903 ± 0.024
19,CACCTAAC,-0.189 ± 0.12
20,ACATCGCC,0.0533 ± 0.012
21,CTTTATAA,0.127 ± 0.026
22,CCATAACC,0.145 ± 0.0043
23,GAAGTAGA,0.0186 ± 0.0018
24,CGACCTTA,-0.135 ± 0.088
25,GTAGTACA,0.0953 ± 0.0039

row,Sequence,PBM 8-mer E-score
1,TACACATA,0.213 ± 0.083
2,ATCTTTTG,0.00161 ± 0.044
3,CGTGGAAG,0.176 ± 0.0075
4,TATGCATA,0.181 ± 0.037
5,AGGTTTAA,0.0368 ± 0.0029
6,AAGGCTCC,-0.199 ± 0.056
7,GTACATAA,0.236 ± 0.0032
8,AGCAATGC,0.12 ± 0.09
9,AATAACAT,0.181 ± 0.049
10,CACATGAC,0.317 ± 0.0056
11,AGTATCTA,0.253 ± 0.022
12,TCTGAAGA,-0.204 ± 0.095
13,CAAAACAA,0.129 ± 0.06
14,ATATTATA,0.309 ± 0.018
15,CCCGCCCG,0.025 ± 0.078
16,ACACATGG,0.357 ± 0.034
17,GATCTTAA,0.0118 ± 0.0058
18,CAGACATC,-0.0722 ± 0.089
19,GCAGTGAA,0.0345 ± 0.11
20,CTGATCCA,0.0725 ± 0.042
21,ACGTGTGG,0.3 ± 0.048
22,AAGTGGCT,0.0496 ± 0.069
23,AGACTTAC,0.0412 ± 0.036
24,ACTGCATG,0.0467 ± 0.031
25,ATAAAATC,0.109 ± 0.055

row,Sequence,PBM 8-mer E-score
1,ATGAAAAA,0.158 ± 0.13
2,ACAGTCCG,-0.0248 ± 0.0053
3,GTCGGAAA,-0.0618 ± 0.062
4,ATCAAACA,0.238 ± 0.041
5,TATAATAA,0.2203 ± 0.00023
6,AAGGGCGT,-0.0104 ± 0.031
7,CCAATGGC,-0.126 ± 0.23
8,ATTGGACC,-0.0681 ± 0.039
9,AATCGCCG,-0.197 ± 0.032
10,CCATAACA,0.236 ± 0.036
11,ACATTTCT,0.152 ± 0.0081
12,CTATTATA,0.0186 ± 0.0034
13,GAATAAAA,0.184 ± 0.097
14,ACCCTGTC,-0.0879 ± 0.17
15,ATCATTAA,0.238 ± 0.023
16,ACGTGCAC,0.391 ± 0.021
17,GATGTGTA,-0.0106 ± 0.19
18,AAACATGA,0.187 ± 0.041
19,CAAATGTG,0.152 ± 0.026
20,CCAATTCG,0.00099 ± 0.067
21,AACCTCAT,0.156 ± 0.065
22,CCGTGTCA,0.0378 ± 0.022
23,AGTCGGTC,-0.181 ± 0.0094
24,AACATAAT,0.252 ± 0.011
25,ATATAAGA,0.257 ± 0.1

row,Sequence,PBM 8-mer E-score
1,CGCATGCG,0.277 ± 0.018
2,ACACGACC,0.0326 ± 0.019
3,ATATACCA,0.153 ± 0.019
4,AGAAGTAG,0.0117 ± 0.017
5,ATGTCATA,0.1682 ± 0.0013
6,CGAGAACC,-0.00648 ± 0.079
7,CGCTGTCA,-0.225 ± 0.066
8,CGTGGGGC,0.119 ± 0.11
9,GCGTCGAA,0.00213 ± 0.017
10,CCATAGAA,0.0354 ± 0.028
11,CTATAACA,0.129 ± 0.045
12,CATCATTA,0.238 ± 0.034
13,ACGTGCCT,0.252 ± 0.0048
14,GTAGCACA,-0.0865 ± 0.011
15,CCCACATC,-0.1 ± 0.063
16,ACAGCATA,0.00665 ± 0.081
17,AGCAGCTA,-0.199 ± 0.04
18,TCATACGA,0.115 ± 0.021
19,AAAGCATT,0.14 ± 0.0086
20,AATCACGA,0.0321 ± 0.13
21,ACCTCGAT,-0.1167 ± 0.00076
22,CGAACTTC,-0.102 ± 0.023
23,ATTGCTTA,0.0363 ± 0.041
24,ATATATCA,0.19 ± 0.073
25,ACATGTAG,0.329 ± 0.031

row,Sequence,PBM 8-mer E-score
1,ACATGCAT,0.302 ± 0.039
2,CATGACAA,0.196 ± 0.036
3,AGATGTGC,0.0526 ± 0.076
4,ACGTGACT,0.282 ± 0.0038
5,CAAAAATA,0.185 ± 0.02
6,GGATGCCC,-0.0856 ± 0.021
7,GATTCCAC,-0.0239 ± 0.16
8,CAAACGGC,-0.279 ± 0.026
9,AACACGTA,0.189 ± 0.04
10,GGCAGATA,0.116 ± 0.062
11,ACGTGACC,0.298 ± 0.018
12,AGGCCCAA,-0.118 ± 0.037
13,AGCAAGCC,-0.152 ± 0.033
14,ACGTGTCT,0.363 ± 0.00056
15,AAGTTAAG,-0.0928 ± 0.093
16,ACCATGTG,0.442 ± 0.0045
17,AATCATGG,0.0882 ± 0.19
18,AGGTTTTG,0.0094 ± 0.025
19,ACGTAACC,0.109 ± 0.1
20,CCGACCGA,-0.158 ± 0.039
21,CAAGATAC,0.146 ± 0.047
22,ATTAATGA,0.264 ± 0.076
23,CACTTCTC,0.0461 ± 0.0024
24,GAACCCCC,-0.387 ± 0.031
25,ACGTTTAG,0.0123 ± 0.031

row,Sequence,PBM 8-mer E-score
1,CAACATAC,0.112 ± 0.046
2,ACGTAAAT,0.0493 ± 0.0072
3,GGTGGAAA,0.0407 ± 0.064
4,CAGGAATC,-0.216 ± 0.02
5,GACCATGC,0.27 ± 0.043
6,CCAACGTC,-0.0188 ± 0.032
7,CTTGTAGA,-0.146 ± 0.15
8,CGAGCTCC,0.00928 ± 0.0055
9,AGGTAAGA,-0.0352 ± 0.073
10,GCCCGCCC,0.0723 ± 0.054
11,CACATGTC,0.186 ± 0.026
12,CCGCATGC,0.2 ± 0.02
13,ATGCTTAA,0.189 ± 0.046
14,AATAATCA,0.125 ± 0.0096
15,AACATGGT,0.052 ± 0.061
16,CCCGCTAC,0.047 ± 0.0079
17,GGCAAGAA,0.127 ± 0.016
18,CGGCAGTA,-0.142 ± 0.064
19,AAAGATAC,0.00254 ± 0.17
20,CCTTCTCA,0.0588 ± 0.1
21,CGCGTGTA,0.29 ± 0.052
22,AAGCACGA,0.125 ± 0.0091
23,ACATATGT,0.265 ± 0.11
24,ACGTGGCA,0.33 ± 0.0069
25,TAACATAA,0.244 ± 0.0065

row,Sequence,PBM 8-mer E-score
1,GTTAGAGA,-0.0703 ± 0.011
2,ATGCATGG,0.156 ± 0.079
3,GGTATTTA,0.0645 ± 0.18
4,AATACCAA,0.0858 ± 0.08
5,CGTATACA,0.105 ± 0.07
6,AAAGGTGA,0.0498 ± 0.1
7,CCGCGTGA,0.172 ± 0.0086
8,TAAATACA,0.248 ± 0.0097
9,CCGGCCCA,-0.197 ± 0.085
10,AAATGTTG,-0.0126 ± 0.086
11,GGCTAGAC,-0.217 ± 0.07
12,TCAGATCA,-0.0835 ± 0.073
13,CCCGGTAA,-0.114 ± 0.034
14,ATAGGCGG,0.057 ± 0.12
15,AACTACAG,-0.0267 ± 0.018
16,AGGACGAT,0.0538 ± 0.14
17,ATATATAG,0.182 ± 0.041
18,CTCATTAA,0.204 ± 0.07
19,GTATGTGA,-0.0439 ± 0.13
20,AATGTCAA,0.0117 ± 0.23
21,TGACCCAA,0.106 ± 0.036
22,CTGCAGAA,-0.039 ± 0.059
23,CTGAGGAA,-0.111 ± 0.035
